# Assay results as given in paper PMC7862700, “An all-to-all approach to the identification of sequence-specific readers for epigenetic DNA modifications on cytosine”.
# Columns and labels:
# Assay in all cases: DAPPL (digital affinity profiling via proximity ligation, sequencing); 10 mM Tris-HCl pH 7.5, 50 mM NaCl, 1 mM DTT, 4% glycerol, room temperature, 30 min; GST-TFs on glutathione beads, 16-mer random dsDNA library, 0.1% formaldehyde crosslink after washing; high values mean tight binding
# Conditions in all cases: protein: recombinant; tags: N-terminal GST; dsDNA, one strand shown
# [1] = molecular target: T1, ERF (Homo sapiens, UniProt P50548 1-548)
# T1 sequence: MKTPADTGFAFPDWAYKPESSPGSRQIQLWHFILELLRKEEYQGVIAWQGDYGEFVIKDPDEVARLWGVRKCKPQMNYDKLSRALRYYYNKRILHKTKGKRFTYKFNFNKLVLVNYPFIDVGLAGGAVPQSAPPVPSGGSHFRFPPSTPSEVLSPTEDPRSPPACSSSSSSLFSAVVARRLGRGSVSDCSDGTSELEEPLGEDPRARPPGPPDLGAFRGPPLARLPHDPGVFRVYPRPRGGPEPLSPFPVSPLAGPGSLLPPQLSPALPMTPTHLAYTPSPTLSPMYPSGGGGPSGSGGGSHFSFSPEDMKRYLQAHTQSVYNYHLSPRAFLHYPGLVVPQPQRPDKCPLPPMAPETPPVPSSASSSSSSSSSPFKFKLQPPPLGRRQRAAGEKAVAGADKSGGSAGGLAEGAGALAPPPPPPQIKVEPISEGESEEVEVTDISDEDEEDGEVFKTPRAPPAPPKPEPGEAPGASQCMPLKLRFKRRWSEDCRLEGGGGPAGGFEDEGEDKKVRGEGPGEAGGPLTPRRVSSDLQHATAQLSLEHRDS
# Method in brief: (§1)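 Binding signal is given per hexamer as its read frequency for a factor divided by its frequency in the tag-only sample. GST-fused human transcription factors were expressed in yeast, captured on glutathione beads, barcoded with DNA and pooled with that sample, then incubated with 200 nmole of a 16-mer random double-stranded DNA library in Tris/NaCl/DTT/glycerol buffer for 30 min at room temperature. The pools were then washed, crosslinked, proximity-ligated, amplified by PCR and sequenced on an Illumina NextSeq500.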
# [2] = molecular target: T2, ETV3L (Homo sapiens, UniProt Q6ZN32 1-361)
# T2 sequence: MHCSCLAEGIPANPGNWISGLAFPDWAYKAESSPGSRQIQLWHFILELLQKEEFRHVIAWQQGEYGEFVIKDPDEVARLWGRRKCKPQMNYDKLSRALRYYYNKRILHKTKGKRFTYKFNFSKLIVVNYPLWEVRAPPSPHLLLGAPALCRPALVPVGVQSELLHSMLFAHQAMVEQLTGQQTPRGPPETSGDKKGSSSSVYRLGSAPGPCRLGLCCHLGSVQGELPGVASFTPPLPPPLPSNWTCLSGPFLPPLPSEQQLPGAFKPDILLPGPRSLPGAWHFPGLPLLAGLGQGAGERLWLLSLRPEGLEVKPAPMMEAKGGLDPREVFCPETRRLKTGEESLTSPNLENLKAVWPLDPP
# Method in brief: as §1
# [3] = molecular target: T3, ETS2 (Homo sapiens, UniProt P15036 1-469)
# T3 sequence: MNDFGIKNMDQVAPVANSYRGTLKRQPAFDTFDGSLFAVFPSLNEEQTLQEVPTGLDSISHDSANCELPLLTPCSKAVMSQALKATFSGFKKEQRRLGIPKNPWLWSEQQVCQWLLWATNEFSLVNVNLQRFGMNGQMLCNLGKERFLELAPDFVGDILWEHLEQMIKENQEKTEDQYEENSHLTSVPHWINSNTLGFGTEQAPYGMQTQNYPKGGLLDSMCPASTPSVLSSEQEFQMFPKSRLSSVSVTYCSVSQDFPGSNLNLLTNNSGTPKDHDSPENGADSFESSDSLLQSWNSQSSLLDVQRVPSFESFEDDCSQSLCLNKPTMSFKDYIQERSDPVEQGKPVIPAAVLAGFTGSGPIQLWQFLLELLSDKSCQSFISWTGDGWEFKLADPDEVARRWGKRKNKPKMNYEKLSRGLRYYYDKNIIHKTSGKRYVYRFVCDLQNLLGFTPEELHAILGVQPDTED
# Method in brief: as §1
# [4] = molecular target: T4, SPDEF (Homo sapiens, UniProt O95238 1-335)
# T4 sequence: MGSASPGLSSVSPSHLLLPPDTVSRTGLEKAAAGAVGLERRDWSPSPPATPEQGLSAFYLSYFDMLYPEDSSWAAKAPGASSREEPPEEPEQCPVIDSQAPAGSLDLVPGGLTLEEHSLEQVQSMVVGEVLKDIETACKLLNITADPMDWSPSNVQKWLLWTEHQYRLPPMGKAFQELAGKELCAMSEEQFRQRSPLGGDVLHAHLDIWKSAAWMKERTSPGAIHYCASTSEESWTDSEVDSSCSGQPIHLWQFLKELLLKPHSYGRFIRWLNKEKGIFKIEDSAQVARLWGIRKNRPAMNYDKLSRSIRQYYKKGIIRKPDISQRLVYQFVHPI
# Method in brief: as §1
# [5] = molecular target: T5, ETV7 (Homo sapiens, UniProt Q9Y603 1-341)
# T5 sequence: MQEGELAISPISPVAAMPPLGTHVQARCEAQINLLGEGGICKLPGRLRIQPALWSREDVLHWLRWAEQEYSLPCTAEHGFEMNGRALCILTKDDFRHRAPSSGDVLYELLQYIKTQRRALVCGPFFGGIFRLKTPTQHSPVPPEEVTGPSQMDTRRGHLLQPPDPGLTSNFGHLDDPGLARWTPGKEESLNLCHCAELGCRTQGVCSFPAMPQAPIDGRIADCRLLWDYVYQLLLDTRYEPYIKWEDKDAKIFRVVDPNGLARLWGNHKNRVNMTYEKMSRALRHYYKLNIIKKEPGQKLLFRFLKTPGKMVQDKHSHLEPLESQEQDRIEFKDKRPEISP
# Method in brief: as §1
# [6] = molecular target: T6, ELF5 (Homo sapiens, UniProt Q9UKW6-2 1-255)
# T6 sequence: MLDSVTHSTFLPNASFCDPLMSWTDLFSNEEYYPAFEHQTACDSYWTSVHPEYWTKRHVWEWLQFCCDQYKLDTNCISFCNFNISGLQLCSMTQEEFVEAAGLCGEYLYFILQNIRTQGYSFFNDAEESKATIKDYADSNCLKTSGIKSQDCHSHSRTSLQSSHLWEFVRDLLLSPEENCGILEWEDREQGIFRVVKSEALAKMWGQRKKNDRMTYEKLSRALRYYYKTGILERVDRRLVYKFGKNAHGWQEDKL
# Method in brief: as §1
# [7] = molecular target: T7, ETV3 (Homo sapiens, UniProt P41162-2 1-143)
# T7 sequence: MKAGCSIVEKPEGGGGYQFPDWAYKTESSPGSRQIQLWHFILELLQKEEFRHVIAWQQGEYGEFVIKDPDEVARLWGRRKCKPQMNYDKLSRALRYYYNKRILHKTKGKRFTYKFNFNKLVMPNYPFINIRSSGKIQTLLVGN
# Method in brief: as §1
# [8] = molecular target: ETV6 (Homo sapiens, UniProt P41212 1-452)
# Chain of ETV6 (P41212 whole entry): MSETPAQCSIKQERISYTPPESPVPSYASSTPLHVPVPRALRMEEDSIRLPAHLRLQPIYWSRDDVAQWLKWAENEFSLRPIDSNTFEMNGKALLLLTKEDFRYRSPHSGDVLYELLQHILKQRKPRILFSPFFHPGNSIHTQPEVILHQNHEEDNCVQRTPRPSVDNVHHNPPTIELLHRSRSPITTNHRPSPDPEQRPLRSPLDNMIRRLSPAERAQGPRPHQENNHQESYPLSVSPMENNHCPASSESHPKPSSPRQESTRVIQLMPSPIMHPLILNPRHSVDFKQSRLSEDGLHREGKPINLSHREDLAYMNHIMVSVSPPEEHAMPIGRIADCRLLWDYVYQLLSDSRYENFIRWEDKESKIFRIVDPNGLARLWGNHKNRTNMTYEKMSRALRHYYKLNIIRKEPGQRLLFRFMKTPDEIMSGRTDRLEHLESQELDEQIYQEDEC
# Method in brief: as §1
sequence,measurement,setting,value
GACCTT,binding signal,[1],"1.5 fold enrichment (6-mer frequency, TF over GST control)"
same,binding signal,[2],"1.64 fold enrichment (6-mer frequency, TF over GST control)"
same,binding signal,[3],"1.49 fold enrichment (6-mer frequency, TF over GST control)"
same,binding signal,[4],"1.66 fold enrichment (6-mer frequency, TF over GST control)"
same,binding signal,[5],"1.41 fold enrichment (6-mer frequency, TF over GST control)"
same,binding signal,[6],"1.62 fold enrichment (6-mer frequency, TF over GST control)"
same,binding signal,[7],"1.5 fold enrichment (6-mer frequency, TF over GST control)"
same,binding signal,[8],"1.5 fold enrichment (6-mer frequency, TF over GST control)"
ATTCGC,binding signal,[1],"1.24 fold enrichment (6-mer frequency, TF over GST control)"
same,binding signal,[2],"1.23 fold enrichment (6-mer frequency, TF over GST control)"
same,binding signal,[3],"1.15 fold enrichment (6-mer frequency, TF over GST control)"
same,binding signal,[4],"1.26 fold enrichment (6-mer frequency, TF over GST control)"
same,binding signal,[5],"1.12 fold enrichment (6-mer frequency, TF over GST control)"
same,binding signal,[6],"1.18 fold enrichment (6-mer frequency, TF over GST control)"
same,binding signal,[7],"1.23 fold enrichment (6-mer frequency, TF over GST control)"
same,binding signal,[8],"1.25 fold enrichment (6-mer frequency, TF over GST control)"
AATGAC,binding signal,[1],"1.35 fold enrichment (6-mer frequency, TF over GST control)"
same,binding signal,[2],"1.43 fold enrichment (6-mer frequency, TF over GST control)"
same,binding signal,[3],"1.45 fold enrichment (6-mer frequency, TF over GST control)"
same,binding signal,[4],"1.37 fold enrichment (6-mer frequency, TF over GST control)"
same,binding signal,[5],"1.29 fold enrichment (6-mer frequency, TF over GST control)"
same,binding signal,[6],"1.36 fold enrichment (6-mer frequency, TF over GST control)"
same,binding signal,[7],"1.35 fold enrichment (6-mer frequency, TF over GST control)"
same,binding signal,[8],"1.49 fold enrichment (6-mer frequency, TF over GST control)"
ATGCAT,binding signal,[1],"1.21 fold enrichment (6-mer frequency, TF over GST control)"
same,binding signal,[2],"1.26 fold enrichment (6-mer frequency, TF over GST control)"
same,binding signal,[3],"1.21 fold enrichment (6-mer frequency, TF over GST control)"
same,binding signal,[4],"1.32 fold enrichment (6-mer frequency, TF over GST control)"
same,binding signal,[5],"1.21 fold enrichment (6-mer frequency, TF over GST control)"
same,binding signal,[6],"1.15 fold enrichment (6-mer frequency, TF over GST control)"
same,binding signal,[7],"1.26 fold enrichment (6-mer frequency, TF over GST control)"
same,binding signal,[8],"1.2 fold enrichment (6-mer frequency, TF over GST control)"
TTAATA,binding signal,[1],"1.24 fold enrichment (6-mer frequency, TF over GST control)"
same,binding signal,[2],"1.28 fold enrichment (6-mer frequency, TF over GST control)"
same,binding signal,[3],"1.21 fold enrichment (6-mer frequency, TF over GST control)"
same,binding signal,[4],"1.14 fold enrichment (6-mer frequency, TF over GST control)"
same,binding signal,[5],"1.23 fold enrichment (6-mer frequency, TF over GST control)"
same,binding signal,[6],"1.12 fold enrichment (6-mer frequency, TF over GST control)"
same,binding signal,[7],"1.09 fold enrichment (6-mer frequency, TF over GST control)"
same,binding signal,[8],"1.15 fold enrichment (6-mer frequency, TF over GST control)"
CTTCGA,binding signal,[1],"1.41 fold enrichment (6-mer frequency, TF over GST control)"
same,binding signal,[2],"1.37 fold enrichment (6-mer frequency, TF over GST control)"
same,binding signal,[3],"1.36 fold enrichment (6-mer frequency, TF over GST control)"
same,binding signal,[4],"1.3 fold enrichment (6-mer frequency, TF over GST control)"
same,binding signal,[5],"1.44 fold enrichment (6-mer frequency, TF over GST control)"
same,binding signal,[6],"1.27 fold enrichment (6-mer frequency, TF over GST control)"
same,binding signal,[7],"1.16 fold enrichment (6-mer frequency, TF over GST control)"
same,binding signal,[8],"1.43 fold enrichment (6-mer frequency, TF over GST control)"
TATCGT,binding signal,[1],"1.28 fold enrichment (6-mer frequency, TF over GST control)"
same,binding signal,[2],"1.08 fold enrichment (6-mer frequency, TF over GST control)"
same,binding signal,[3],"1.11 fold enrichment (6-mer frequency, TF over GST control)"
same,binding signal,[4],"1.07 fold enrichment (6-mer frequency, TF over GST control)"
same,binding signal,[5],"1.08 fold enrichment (6-mer frequency, TF over GST control)"
same,binding signal,[6],"1.08 fold enrichment (6-mer frequency, TF over GST control)"
same,binding signal,[7],"1.15 fold enrichment (6-mer frequency, TF over GST control)"
same,binding signal,[8],"1.12 fold enrichment (6-mer frequency, TF over GST control)"
